The conditions of assay [1]: Ebola virus entry assay, green fluorescence channel.
For assay [2] the following is noted: Ebola virus entry assay, blue channel fluorescence.
The conditions of assay [3]: Ebola virus entry assay, green fluorescence channel. The source holds these as a separate data set.
For assay [4] the following is noted: Ebola virus entry assay, ratio channel readout.
For assay [5] the following is noted: Ebola virus entry assay, ratio channel.
For assay [6] the following is noted: Ebola virus entry assay, green channel fluorescence.
The conditions of assay [7]: Ebola virus entry assay, blue channel fluorescence. This is another data set of the same source.
For assay [8] the following is noted: Ebola virus entry assay, reporter ratio channel; AC50: Channel type: primary unless noted; outcome: Channel type: primary unless noted.
The conditions of assay [9]: Ebola virus entry assay, blue channel (ratio component).

The values below come from PubChem BioAssay (NCATS).

A number with no mark means an inactive call. For part of these data: Potency and affinity values are given separately. Active and inactive are the calls of the source.
Wherever efficacy is given: 0% is about no effect.

Regarding `CNS(=O)(=O)Cc1ccc2[nH]cc(CCN(C)C)c2c1`, the efficacy in assay [1] was 17.1%. In addition, the call in [2], in assay [3], in assay [4], in assay [5], in assay [6] and in [7] was inactive. The outcome in assay [8] and in assay [9] was inactive.
Take `O=C(O)COCCN1CCN(C(c2ccccc2)c2ccc(Cl)cc2)CC1` (stereo unspecified): in [1], the efficacy was -24.1%. Moreover, the compound was classed as inactive in [2], in assay [3], in assay [4], in assay [6], in [7] and in assay [8]. The outcome in assay [9] was inactive.
Turning to `NCC1(CC(=O)O)CCCCC1`, the efficacy in assay [1] is -9.69%. The compound was called inactive in [2], in assay [3], in [4], in [5], in [6] and in [7]. In addition, the outcome in assay [8] and in assay [9] was inactive.
As to `Cc1cccc(C)c1OCC(C)N` (stereo unspecified), in assay [1], the efficacy was -20.8%. Moreover, the result in assay [2], in assay [3], in [4], in assay [5], in [6] and in [8] was inactive. The result in assay [9] was inactive.
Consider `Cc1cccc(Nc2ccncc2S(=O)(=O)NC(=O)NC(C)C)c1`, for which the efficacy in assay [1] is -34.9%. The result in [2], in [3], in assay [4], in assay [6], in [7] and in assay [8] was inactive. Also, the result in assay [9] was inactive.
As for `CN(C)CCc1c[nH]c2ccc(C[C@H]3COC(=O)N3)cc12`, the efficacy in assay [1] was -13.2%. For the same compound, the outcome in assay [2], in assay [3], in assay [4], in [6], in assay [7] and in assay [8] was inactive. For the same compound, the outcome in assay [9] was inactive.
`C1N2CN3CN1CN(C2)C3`: the efficacy in [1] was 14.5%. The result in [2], in assay [3], in assay [4], in assay [6], in [7] and in assay [8] was inactive. Besides, the result in assay [9] was inactive.
On to `CC(C)(C#N)c1cc(Cn2cncn2)cc(C(C)(C)C#N)c1`, for which, in assay [1], the efficacy is 15%. Besides, the compound was classed as inactive in [2], in [3], in assay [4], in [5], in [6] and in assay [7]. Also, the outcome in [8] and in assay [9] was inactive.
For `Cc1ccc(-c2nc3ccc(C)cn3c2CC(=O)N(C)C)cc1`, in assay [1], the efficacy was -21.9%. Also, the outcome in assay [2], in [3], in [4], in [6], in assay [7] and in [8] was inactive. Besides, the result in assay [9] was inactive.
As to `COc1cc(Cc2cnc(N)nc2N)cc(OC)c1OC`, in assay [1], the efficacy was -22.6%. Moreover, the result in assay [2], in [3], in assay [4], in assay [6], in [7] and in [8] was inactive. Moreover, the outcome in assay [9] was inactive.
Regarding `CCCNC(=O)NS(=O)(=O)c1ccc(Cl)cc1`, in assay [1], the efficacy is -18.6%. The compound was called inactive in [2], in assay [3], in assay [4], in assay [6], in assay [7] and in assay [8]. For the same compound, the result in assay [9] was inactive.
For `CN(C)/N=N/c1nc[nH]c1C(N)=O`, the efficacy in [1] is -24.1%. The call in assay [2], in assay [3], in assay [4], in assay [6], in assay [7] and in assay [8] was inactive. Further, the outcome in [9] was inactive.
For the compound `CC1Cc2ccccc2N1NC(=O)c1ccc(Cl)c(S(N)(=O)=O)c1` (stereo unspecified), in [1], the efficacy is 11.5%. Moreover, the compound was classed as inactive in assay [2], in assay [3], in [4], in [6], in assay [7] and in assay [8]. The outcome in assay [9] was inactive.
As to `CCOC(=O)N1CCC(=C2c3ccc(Cl)cc3CCc3cccnc32)CC1`, the efficacy in assay [1] is 62.3%. Further, the compound was classed as inactive in [2], in assay [3] and in assay [4]. Besides, the AC50 in assay [5] and in assay [8] was 6.31 µM (active) throughout.
As for `Nc1[nH]c(=O)ncc1F`, the efficacy in assay [1] was 14.3%. Besides, the compound was called inactive in [2], in assay [3], in assay [4], in [6], in assay [7] and in assay [8]. Further, in assay [9], the outcome was inactive.
On to `CC(C)(C)C(=O)OCOP(=O)(COCCn1cnc2c(N)ncnc21)OCOC(=O)C(C)(C)C`, for which the efficacy in [1] was -17.9%. Besides, the compound was classed as inactive in assay [2], in assay [3], in [4], in assay [6], in [7] and in assay [8]. In addition, the outcome in [9] was inactive.
As for `CC(=O)O[C@]1(C(C)=O)CC[C@H]2[C@@H]3C=C(Cl)C4=CC(=O)[C@@H]5C[C@@H]5[C@]4(C)[C@H]3CC[C@@]21C`, the efficacy in assay [1] was 67.4%. In addition, the outcome in [2], in [3], in assay [4] and in assay [9] was inactive. The AC50 in assay [5] and in [8] was 3.55 µM (active) throughout.
For the compound `O=C1OCCN1/N=C/c1ccc([N+](=O)[O-])o1`, in assay [1], the efficacy is 18%. In addition, the call in assay [2], in assay [3], in [4], in assay [5], in [6] and in assay [7] was inactive. The outcome in assay [8] and in assay [9] was inactive.
Take `CN(C)[C@@H]1C(=O)C(C(N)=O)=C(O)[C@@]2(O)C(=O)C3=C(O)c4c(O)cccc4[C@@](C)(O)[C@H]3C[C@@H]12`: the efficacy in assay [1] is 106%. Besides, the outcome in [2], in assay [3], in assay [4], in assay [5] and in assay [7] was inactive. In assay [8], the half-maximal activity concentration (AC50) is 31.6 µM (active).
Take `Nc1ccn([C@@H]2O[C@H](CO)[C@@H](O)C2(F)F)c(=O)n1`: the efficacy in assay [1] is -29.1%. For the same compound, the call in assay [2], in [3], in assay [4], in assay [5], in assay [6] and in assay [7] was inactive. In addition, the outcome in assay [8] and in [9] was inactive.
In the case of `CC(C)NC[C@@H](O)COc1ccc(CC(N)=O)cc1`, the efficacy in assay [1] was -16.3%. For the same compound, the compound was classed as inactive in [2], in [3], in assay [4], in [6], in [7] and in assay [8]. For the same compound, the outcome in assay [9] was inactive.
As for `CN(C)C(=N)N=C(N)N`, the efficacy in assay [1] is -14%. For the same compound, the call in assay [2], in assay [3], in assay [4], in assay [5], in assay [6] and in assay [7] was inactive. The outcome in assay [8] and in assay [9] was inactive.
Take `C#CCN(C)[C@H](C)Cc1ccccc1`: the efficacy in [1] was 21.9%. Besides, the compound was classed as inactive in [2], in assay [3], in assay [4], in assay [6], in assay [7] and in assay [8]. Also, the outcome in [9] was inactive.
